test: qHTS profiling of the MIPE4 collection as inhibitors of Plasmodium falciparum (3D7) proliferation (AID 743344);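 further: scaled between DMSO vehicle wells and 0.29 µM artemisinin as full inhibition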; conditions: P. falciparum 3D7 in erythrocytes, SYBR Green DNA fluorescence, 72 h; at 28.5 µM unless noted
Text: Plasmodium falciparum is a virulent malarial parasite that kills 1-2 million people worldwide each year. Transmitted by mosquitoes, the sporozoite form of the parasite enters the blood stream to infect hepatocytes, where they become merozoites that infect red blood cells (erythrocytes). Within erythrocytes, merozoites begin a […] cycle of growth and division, after which the parasite is released to infect new red blood cells. Gametocytes, which form within erythrocytes as well, circulate in the bloodstream and are ingested by the mosquito, thereby completing the life cycle. To profile malarial isolates for differential chemical responses and to identify inhibitors of malarial growth, an assay that measures P. falciparum growth and replication within erythrocytes was employed. This assay uses a DNA binding fluorescent dye (SYBR Green) to detect parasite DNA following cell lysis. Because mature erythrocytes lack DNA, only Plasmodium-derived DNA is detected.
The SYBR Green viability assay was adapted from a method described previously (Plouffe et al., 2008). For screening 3 ul culture medium was dispensed into 1536 well black clear bottom plates (Aurora Biotechnologies) using a Multidrop Combi (Thermo Fisher Scientific Inc.), 23 nL compounds in DMSO were added by a pin tool (Kalypsys), and 5 ul of erythrocytes infected with P. falciparum (0.3% parasitemia, 2.5% hematocrit final concentration) were added. The plates were incubated at 37 C in a humidified incubator in 5% CO2 for 72 h, and 2 ul lysis buffer (20 mM Tris HCl, 10 mM EDTA, 0.16% saponin, 1.6% triton X, 10X SYBR Green I supplied as 10,000X […] by Invitrogen) was added to each well. The plates were mixed for 25 sec with gentle shaking and incubated overnight at room temperature in the dark. The following morning, fluorescence intensity at 485(14) nm excitation and 535(25) nm emission wavelengths was measured on an EnVision (Perkin Elmer) plate reader. Plate reads were normalized relative to the control inhibitor (0.29 uM artemisinin) and vehicle (DMSO) wells present on each plate and then corrected by an algorithm using vehicle-only control plates at the beginning and end of the compound plate stack.

SMILES | parasite growth, % of DMSO control
C[C@]12C=CC(=O)C=C1CC[C@@H]1[C@@H]2C(=O)C[C@@]2(C)[C@H]1CC[C@]2(O)C(=O)CO | 93.3% [at 9.64 µM]
CCOC(=O)c1ccc(OC(=O)CCCCCN=C(N)N)cc1 | 93%
CN1CCCC(n2nc(Cc3ccc(Cl)cc3)c3ccccc3c2=O)CC1 (stereo not given) | 5.72%
CCN[C@H]1C[C@H](C)S(=O)(=O)c2sc(S(N)(=O)=O)cc21 | 93.1%
Cc1onc(-c2ccccc2Cl)c1C(=O)N[C@@H]1C(=O)N2[C@@H]1SC(C)(C)[C@@H]2C(=O)O | 86.7%
COc1cc2ncnc(Nc3cccc(Cl)c3)c2cc1OC | 8.74%
COc1cc2c(Nc3ccc(Br)cc3F)ncnc2cc1OCC1CCN(C)CC1 | 5.79%
CNS(=O)(=O)Cc1ccc2[nH]cc(CCN(C)C)c2c1 | 64.4%
COc1ccc(-c2ccc3cc(C(=O)O)ccc3c2)cc1C12CC3CC(CC(C3)C1)C2 | 66.2%
Cc1oc(=O)oc1CN1CCN(c2cc3c(cc2F)c(=O)c(C(=O)O)c2n3C(C)S2)CC1 (stereo not given) | 24.1%
S=P(N1CC1)(N1CC1)N1CC1 | 11.7%
CC(C)(C)C(=O)OCOP(=O)(COCCn1cnc2c(N)ncnc21)OCOC(=O)C(C)(C)C | 68.2%
C[C@@H]1C[C@H]2[C@@H]3CCC4=CC(=O)C=C[C@]4(C)[C@@]3(Cl)[C@@H](O)C[C@]2(C)[C@@]1(OC(=O)c1ccco1)C(=O)CCl | 5.2%
CC(=O)[C@H]1CC[C@H]2[C@@H]3CC=C4C[C@@H](O)CC[C@]4(C)[C@H]3CC[C@]12C | 89.9%
COCCCOc1cc(C[C@@H](C[C@H](N)[C@@H](O)C[C@H](C(=O)NCC(C)(C)C(N)=O)C(C)C)C(C)C)ccc1OC | 40.6%
CCc1cc(C(N)=S)ccn1 | 4.85%
O=C(O)CSCC(=O)NC1CCSC1=O (stereo not given) | 102%
CC(=O)Oc1ccccc1C(=O)Nc1ncc([N+](=O)[O-])s1 | 4.65% [at 57.5 µM]
COC(=O)Nc1nc2ccc(Sc3ccccc3)cc2[nH]1 | 75.4%
CCOC(=O)c1ccc(C#Cc2ccc3c(c2)C(C)(C)CCS3)nc1 | 36.2%

SMILES | parasite growth, % of DMSO control
CCN(CC)CCn1c(=O)c(Cc2ccc(OC)cc2)nc2ccccc21 | 206%
O=C(O)C1CCCN(CCC=C(c2ccccc2)c2ccccc2)C1 (stereo not given) | 82.1%
CN1CCN(c2c(F)cc3c(=O)c(C(=O)O)cn(CCF)c3c2F)CC1 | 86.6%
CCOCC(O)COc1ccc(NC(=O)CC[S+](C)C)cc1 (stereo not given) | 84%
CCC(=O)O[C@]1(C(=O)CCl)[C@@H](C)C[C@H]2[C@@H]3CCC4=CC(=O)C=C[C@]4(C)[C@@]3(F)[C@@H](O)C[C@@]21C | 6.83%
COc1cc2nc(N3CCCN(C)CC3)nc(NC3CCN(Cc4ccccc4)CC3)c2cc1OC | 4.4%
CCc1c2c(nc3ccc(OC(=O)N4CCC(N5CCCCC5)CC4)cc13)-c1cc3c(c(=O)n1C2)COC(=O)[C@]3(O)CC | 66.3%
CC(C)C[C@H](NC(=O)[C@H](CCc1ccccc1)NC(=O)CN1CCOCC1)C(=O)N[C@@H](Cc1ccccc1)C(=O)N[C@@H](CC(C)C)C(=O)[C@@]1(C)CO1 | 5.1%
NC(=O)c1cccnc1 | 98.2%
CC(C)(Sc1cc(C(C)(C)C)c(O)c(C(C)(C)C)c1)Sc1cc(C(C)(C)C)c(O)c(C(C)(C)C)c1 | 23.4%
CN1CCN(c2c(F)cc3c(=O)c(C(=O)O)cn4c3c2OCN4C)CC1 | 90.8%
CCOc1cc(N)c(Cl)cc1C(=O)NCC1CN(Cc2ccc(F)cc2)CCO1 (stereo not given) | 105%
CN(C)CCc1c[nH]c2ccc(CS(=O)(=O)N3CCCC3)cc12 | 94.3%
CCCc1nc(C)c2c(=O)[nH]c(-c3cc(S(=O)(=O)N4CCN(CC)CC4)ccc3OCC)nn12 | 6.01%
CN(CCOc1ccc(CC2SC(=O)NC2=O)cc1)c1ccccn1 (stereo not given) | 98.7%
CCn1cc(C(=O)O)c(=O)c2cc(F)c(N3CCNCC3)nc21 | 35.6%
N[C@@H](Cc1ccc(O)c(O)c1)C(=O)O | 85.4%
C[C@@H]1CN(c2c(F)c(N)c3c(=O)c(C(=O)O)cn(C4CC4)c3c2F)C[C@H](C)N1 | 55.7% [at 9.64 µM]
CCN(CC)CC#CCOC(=O)C(O)(c1ccccc1)C1CCCCC1 (stereo not given) | 14.3%
Nc1[nH]c(=O)ncc1F | 408%

Reference: PubChem BioAssay (NCATS)
